# In article PMC7862700, “An all-to-all approach to the identification of sequence-specific readers for epigenetic DNA modifications on cytosine”:
# How the values were obtained:
# Assay in all cases: DAPPL (digital affinity profiling via proximity ligation, sequencing); 10 mM Tris-HCl pH 7.5, 50 mM NaCl, 1 mM DTT, 4% glycerol, room temperature, 30 min; GST-TFs on glutathione beads, 16-mer random dsDNA library, 0.1% formaldehyde crosslink after washing; high values mean tight binding
# FLI1 = target: T1, FLI1 (Homo sapiens, UniProt Q01543 1-452); conditions: protein: recombinant; tags: N-terminal GST; dsDNA, one strand shown
# T1 sequence: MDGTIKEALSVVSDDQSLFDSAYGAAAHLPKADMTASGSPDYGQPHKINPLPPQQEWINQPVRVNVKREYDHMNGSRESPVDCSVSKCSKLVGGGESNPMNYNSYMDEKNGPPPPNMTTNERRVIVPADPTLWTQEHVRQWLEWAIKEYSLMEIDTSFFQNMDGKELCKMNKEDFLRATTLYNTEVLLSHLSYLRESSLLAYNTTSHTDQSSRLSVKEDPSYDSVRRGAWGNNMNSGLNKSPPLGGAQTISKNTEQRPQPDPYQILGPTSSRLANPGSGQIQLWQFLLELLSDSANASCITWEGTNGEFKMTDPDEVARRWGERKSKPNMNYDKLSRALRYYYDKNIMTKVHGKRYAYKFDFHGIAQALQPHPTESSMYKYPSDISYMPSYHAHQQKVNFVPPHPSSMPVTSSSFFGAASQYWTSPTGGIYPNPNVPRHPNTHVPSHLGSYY
# Outline: (§1)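 In yeast, human transcription factors were expressed with a GST fusion, then pulled down on glutathione beads and given DNA barcodes. Pooled with a tag-only sample, they were exposed to 200 nmole of a 16-mer random double-stranded DNA library (Tris/NaCl/DTT/glycerol buffer, room temperature, 30 min), washed, crosslinked with 0.1% formaldehyde, proximity-ligated using BsaI/T4 ligase for 1 h at 37 °C, PCR-amplified and read on an Illumina NextSeq500. Each hexamer's frequency of reads for a factor, divided by the matching frequency for the tag-only sample, gives the binding signal.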
# ELK1 = target: T2, ELK1 (Homo sapiens, UniProt P19419 1-428); conditions: protein: recombinant; tags: N-terminal GST; dsDNA, one strand shown
# T2 sequence: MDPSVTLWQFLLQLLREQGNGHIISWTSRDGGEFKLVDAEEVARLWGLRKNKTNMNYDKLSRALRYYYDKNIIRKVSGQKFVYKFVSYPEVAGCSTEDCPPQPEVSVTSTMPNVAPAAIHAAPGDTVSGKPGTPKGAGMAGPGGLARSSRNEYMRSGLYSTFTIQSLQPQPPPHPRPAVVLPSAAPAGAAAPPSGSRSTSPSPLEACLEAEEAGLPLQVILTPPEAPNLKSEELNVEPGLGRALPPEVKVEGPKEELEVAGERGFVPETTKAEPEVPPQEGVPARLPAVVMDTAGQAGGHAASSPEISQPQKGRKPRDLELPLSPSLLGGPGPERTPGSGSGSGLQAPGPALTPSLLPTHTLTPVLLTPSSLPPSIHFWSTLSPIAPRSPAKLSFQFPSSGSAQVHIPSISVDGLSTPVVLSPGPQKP
# Outline: as §1
# GABPA = target: T3, GABPA (Homo sapiens, UniProt Q06546 1-454); conditions: protein: recombinant; tags: N-terminal GST; dsDNA, one strand shown
# T3 sequence: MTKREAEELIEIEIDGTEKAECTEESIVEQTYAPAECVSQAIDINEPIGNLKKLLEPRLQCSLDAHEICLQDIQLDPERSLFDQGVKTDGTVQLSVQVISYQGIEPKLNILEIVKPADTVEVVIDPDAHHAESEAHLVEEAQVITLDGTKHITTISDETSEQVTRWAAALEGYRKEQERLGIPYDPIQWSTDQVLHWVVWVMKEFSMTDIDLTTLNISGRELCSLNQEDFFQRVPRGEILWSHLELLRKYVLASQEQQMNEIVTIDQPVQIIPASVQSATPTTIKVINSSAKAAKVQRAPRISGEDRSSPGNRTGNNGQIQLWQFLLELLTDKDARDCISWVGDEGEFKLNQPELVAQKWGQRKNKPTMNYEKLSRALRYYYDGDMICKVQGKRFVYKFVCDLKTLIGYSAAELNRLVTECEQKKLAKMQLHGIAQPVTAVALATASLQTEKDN
# Outline: as §1
# ERG = target: T4, ERG (Homo sapiens, UniProt P11308 1-479); conditions: protein: recombinant; tags: N-terminal GST; dsDNA, one strand shown
# T4 sequence: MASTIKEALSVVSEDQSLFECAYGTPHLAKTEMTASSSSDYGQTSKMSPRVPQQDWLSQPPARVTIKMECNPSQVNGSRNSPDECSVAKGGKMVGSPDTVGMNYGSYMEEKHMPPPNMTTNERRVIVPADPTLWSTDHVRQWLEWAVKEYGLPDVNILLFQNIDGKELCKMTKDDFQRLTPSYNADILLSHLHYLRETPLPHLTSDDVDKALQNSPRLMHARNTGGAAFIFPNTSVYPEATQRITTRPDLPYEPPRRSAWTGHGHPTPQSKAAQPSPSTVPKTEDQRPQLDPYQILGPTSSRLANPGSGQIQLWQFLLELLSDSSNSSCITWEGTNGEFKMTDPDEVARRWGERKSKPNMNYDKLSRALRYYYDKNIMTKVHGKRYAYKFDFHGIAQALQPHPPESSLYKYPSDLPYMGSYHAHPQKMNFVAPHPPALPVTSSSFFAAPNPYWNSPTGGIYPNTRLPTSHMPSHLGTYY
# Outline: as §1
# ELF1 = ELF1 (Homo sapiens, UniProt P32519 1-619); conditions: protein: recombinant; tags: N-terminal GST; dsDNA, one strand shown
# Outline: as §1
# EHF = target: T5, EHF (Homo sapiens, UniProt Q9NZC4 1-300); conditions: protein: recombinant; tags: N-terminal GST; dsDNA, one strand shown
# T5 sequence: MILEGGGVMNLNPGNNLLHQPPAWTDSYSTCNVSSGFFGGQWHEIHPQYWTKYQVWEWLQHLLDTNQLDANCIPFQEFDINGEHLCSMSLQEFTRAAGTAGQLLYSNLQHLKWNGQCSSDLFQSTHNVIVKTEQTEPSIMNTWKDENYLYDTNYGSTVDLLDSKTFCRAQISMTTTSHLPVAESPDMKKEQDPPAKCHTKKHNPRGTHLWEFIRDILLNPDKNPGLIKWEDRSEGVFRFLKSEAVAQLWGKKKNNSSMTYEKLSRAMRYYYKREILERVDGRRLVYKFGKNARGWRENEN
# Outline: as §1
# SPI1 = SPI1 (Homo sapiens, UniProt P17947 1-270); conditions: protein: recombinant; tags: N-terminal GST; dsDNA, one strand shown
# Outline: as §1
# SPIB = SPIB (Homo sapiens, UniProt Q01892 1-262); conditions: protein: recombinant; tags: N-terminal GST; dsDNA, one strand shown
# Outline: as §1
# ELK3 = target: T6, ELK3 (Homo sapiens, UniProt P41970 1-407); conditions: protein: recombinant; tags: N-terminal GST; dsDNA, one strand shown
# T6 sequence: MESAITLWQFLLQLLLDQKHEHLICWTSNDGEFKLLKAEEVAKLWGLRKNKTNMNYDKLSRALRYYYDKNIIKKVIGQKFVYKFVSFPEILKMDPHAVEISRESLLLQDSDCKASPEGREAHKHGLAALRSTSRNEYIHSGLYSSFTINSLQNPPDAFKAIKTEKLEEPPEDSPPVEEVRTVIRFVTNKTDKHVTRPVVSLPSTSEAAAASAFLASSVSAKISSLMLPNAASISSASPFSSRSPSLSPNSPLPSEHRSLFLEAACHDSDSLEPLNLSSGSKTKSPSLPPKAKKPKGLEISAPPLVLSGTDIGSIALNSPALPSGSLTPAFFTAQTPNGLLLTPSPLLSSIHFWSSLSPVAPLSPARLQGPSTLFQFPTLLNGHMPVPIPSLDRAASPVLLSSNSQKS
# Outline: as §1
# FEV = target: T7, FEV (Homo sapiens, UniProt Q99581 1-238); conditions: protein: recombinant; tags: N-terminal GST; dsDNA, one strand shown
# T7 sequence: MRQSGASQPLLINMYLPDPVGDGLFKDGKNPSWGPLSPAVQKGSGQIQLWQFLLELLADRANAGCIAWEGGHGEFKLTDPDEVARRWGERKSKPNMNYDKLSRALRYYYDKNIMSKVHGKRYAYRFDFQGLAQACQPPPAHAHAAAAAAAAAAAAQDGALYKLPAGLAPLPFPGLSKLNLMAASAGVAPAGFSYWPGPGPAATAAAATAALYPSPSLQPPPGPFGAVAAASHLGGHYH
# Outline: as §1
# ETV5 = ETV5 (Homo sapiens, UniProt P41161 1-510); conditions: protein: recombinant; tags: N-terminal GST; dsDNA, one strand shown
# Outline: as §1
# HSF1 = HSF1 (Homo sapiens, UniProt Q00613 1-529); conditions: protein: recombinant; tags: N-terminal GST; chain copies: 3; dsDNA, one strand shown
# Outline: as §1
# SPIC = target: T8, SPIC (Homo sapiens, UniProt Q8N5J4 1-248); conditions: protein: recombinant; tags: N-terminal GST; dsDNA, one strand shown
# T8 sequence: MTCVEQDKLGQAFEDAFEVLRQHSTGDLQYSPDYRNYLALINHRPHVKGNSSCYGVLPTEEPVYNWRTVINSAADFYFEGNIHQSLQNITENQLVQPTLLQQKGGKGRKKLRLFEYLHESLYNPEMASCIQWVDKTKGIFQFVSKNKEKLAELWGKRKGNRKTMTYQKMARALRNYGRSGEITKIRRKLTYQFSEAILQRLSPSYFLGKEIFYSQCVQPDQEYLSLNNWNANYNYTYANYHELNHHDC
# Outline: as §1
# ELF4 = ELF4 (Homo sapiens, UniProt Q99607 1-663); conditions: protein: recombinant; tags: N-terminal GST; dsDNA, one strand shown
# Outline: as §1
# ELK4 = target: T9, ELK4 (Homo sapiens, UniProt P28324-2 1-405); conditions: protein: recombinant; tags: N-terminal GST; dsDNA, one strand shown
# T9 sequence: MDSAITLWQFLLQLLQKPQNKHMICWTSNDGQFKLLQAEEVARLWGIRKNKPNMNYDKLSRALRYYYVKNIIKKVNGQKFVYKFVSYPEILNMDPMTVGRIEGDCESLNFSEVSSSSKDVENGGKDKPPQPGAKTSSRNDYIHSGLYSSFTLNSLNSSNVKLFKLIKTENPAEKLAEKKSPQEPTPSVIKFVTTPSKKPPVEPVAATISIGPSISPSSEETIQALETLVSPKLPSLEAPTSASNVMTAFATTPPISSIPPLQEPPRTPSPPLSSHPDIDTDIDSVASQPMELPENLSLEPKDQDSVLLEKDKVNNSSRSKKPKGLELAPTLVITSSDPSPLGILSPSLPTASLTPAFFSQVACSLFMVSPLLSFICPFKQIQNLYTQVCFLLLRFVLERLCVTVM
# Outline: as §1
# ETV2 = target: T10, ETV2 (Homo sapiens, UniProt O00321 1-342); conditions: protein: recombinant; tags: N-terminal GST; dsDNA, one strand shown
# T10 sequence: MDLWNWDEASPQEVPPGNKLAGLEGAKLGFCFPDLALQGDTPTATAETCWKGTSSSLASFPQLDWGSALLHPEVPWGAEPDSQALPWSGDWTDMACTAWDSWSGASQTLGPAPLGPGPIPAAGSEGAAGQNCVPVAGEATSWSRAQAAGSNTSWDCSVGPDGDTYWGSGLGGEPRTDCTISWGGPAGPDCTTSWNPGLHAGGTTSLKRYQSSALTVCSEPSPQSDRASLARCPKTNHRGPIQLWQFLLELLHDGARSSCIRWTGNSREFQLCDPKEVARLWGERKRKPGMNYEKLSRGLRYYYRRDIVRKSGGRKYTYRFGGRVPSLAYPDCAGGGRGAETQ
# Outline: as §1
# ELF3 = target: T11, ELF3 (Homo sapiens, UniProt P78545 1-371); conditions: protein: recombinant; tags: N-terminal GST; dsDNA, one strand shown
# T11 sequence: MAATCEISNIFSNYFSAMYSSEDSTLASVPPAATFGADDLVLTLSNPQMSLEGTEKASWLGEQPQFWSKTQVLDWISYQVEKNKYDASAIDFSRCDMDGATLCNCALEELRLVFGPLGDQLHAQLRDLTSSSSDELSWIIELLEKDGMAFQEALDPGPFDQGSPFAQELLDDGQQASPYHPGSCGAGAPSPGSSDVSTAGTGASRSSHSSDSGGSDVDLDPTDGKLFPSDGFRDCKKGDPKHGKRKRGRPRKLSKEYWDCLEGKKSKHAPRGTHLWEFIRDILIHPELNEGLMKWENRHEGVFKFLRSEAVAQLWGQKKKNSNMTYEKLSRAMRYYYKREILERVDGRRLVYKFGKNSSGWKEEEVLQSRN
# Outline: as §1
# CRX = CRX (Homo sapiens, UniProt O43186 1-299); conditions: protein: recombinant; tags: N-terminal GST; dsDNA, one strand shown
# Outline: as §1
# ETV1 = ETV1 (Homo sapiens, UniProt P50549 1-477); conditions: protein: recombinant; tags: N-terminal GST; dsDNA, one strand shown
# Outline: as §1
# Sequence of ELF4 (Q99607 whole entry): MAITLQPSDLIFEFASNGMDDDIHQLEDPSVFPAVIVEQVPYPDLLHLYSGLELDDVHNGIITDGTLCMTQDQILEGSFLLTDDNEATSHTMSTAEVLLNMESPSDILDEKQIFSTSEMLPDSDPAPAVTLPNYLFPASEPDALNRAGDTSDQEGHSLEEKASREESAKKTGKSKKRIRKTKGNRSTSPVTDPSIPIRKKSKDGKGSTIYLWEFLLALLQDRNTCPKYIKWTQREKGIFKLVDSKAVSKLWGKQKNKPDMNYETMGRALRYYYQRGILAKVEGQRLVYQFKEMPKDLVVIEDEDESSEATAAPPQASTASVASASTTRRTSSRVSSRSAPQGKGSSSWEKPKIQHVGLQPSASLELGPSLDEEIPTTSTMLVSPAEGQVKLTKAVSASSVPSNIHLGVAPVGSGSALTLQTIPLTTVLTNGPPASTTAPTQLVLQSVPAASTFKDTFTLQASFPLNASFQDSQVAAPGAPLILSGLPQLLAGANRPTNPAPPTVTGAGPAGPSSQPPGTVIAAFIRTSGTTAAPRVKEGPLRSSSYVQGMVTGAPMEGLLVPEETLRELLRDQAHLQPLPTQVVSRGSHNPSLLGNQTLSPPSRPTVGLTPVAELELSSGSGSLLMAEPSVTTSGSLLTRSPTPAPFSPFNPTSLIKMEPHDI
# Sequence of ETV5 (P41161 whole entry): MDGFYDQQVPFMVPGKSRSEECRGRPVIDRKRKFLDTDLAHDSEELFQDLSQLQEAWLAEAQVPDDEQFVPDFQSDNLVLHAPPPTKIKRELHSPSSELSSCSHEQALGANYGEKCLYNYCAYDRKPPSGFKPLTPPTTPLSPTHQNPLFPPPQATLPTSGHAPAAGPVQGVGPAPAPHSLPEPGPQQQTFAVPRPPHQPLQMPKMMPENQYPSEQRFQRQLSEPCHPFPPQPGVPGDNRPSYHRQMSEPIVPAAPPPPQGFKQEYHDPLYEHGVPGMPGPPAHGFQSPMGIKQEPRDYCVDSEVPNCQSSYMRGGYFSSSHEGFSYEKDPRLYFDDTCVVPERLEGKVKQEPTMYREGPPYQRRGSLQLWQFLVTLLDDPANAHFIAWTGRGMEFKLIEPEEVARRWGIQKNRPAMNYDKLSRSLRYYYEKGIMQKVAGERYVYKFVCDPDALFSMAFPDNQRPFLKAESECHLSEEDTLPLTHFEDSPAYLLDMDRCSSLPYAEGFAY
# Sequence of CRX (O43186 whole entry): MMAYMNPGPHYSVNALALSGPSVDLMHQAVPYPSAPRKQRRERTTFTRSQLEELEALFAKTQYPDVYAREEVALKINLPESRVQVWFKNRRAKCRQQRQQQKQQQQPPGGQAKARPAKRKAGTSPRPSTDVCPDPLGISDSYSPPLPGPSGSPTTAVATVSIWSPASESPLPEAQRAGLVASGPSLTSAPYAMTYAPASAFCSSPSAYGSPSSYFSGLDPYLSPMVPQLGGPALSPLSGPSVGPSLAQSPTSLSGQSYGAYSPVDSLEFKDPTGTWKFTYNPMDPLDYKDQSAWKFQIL
# Sequence of ELF1 (P32519 whole entry): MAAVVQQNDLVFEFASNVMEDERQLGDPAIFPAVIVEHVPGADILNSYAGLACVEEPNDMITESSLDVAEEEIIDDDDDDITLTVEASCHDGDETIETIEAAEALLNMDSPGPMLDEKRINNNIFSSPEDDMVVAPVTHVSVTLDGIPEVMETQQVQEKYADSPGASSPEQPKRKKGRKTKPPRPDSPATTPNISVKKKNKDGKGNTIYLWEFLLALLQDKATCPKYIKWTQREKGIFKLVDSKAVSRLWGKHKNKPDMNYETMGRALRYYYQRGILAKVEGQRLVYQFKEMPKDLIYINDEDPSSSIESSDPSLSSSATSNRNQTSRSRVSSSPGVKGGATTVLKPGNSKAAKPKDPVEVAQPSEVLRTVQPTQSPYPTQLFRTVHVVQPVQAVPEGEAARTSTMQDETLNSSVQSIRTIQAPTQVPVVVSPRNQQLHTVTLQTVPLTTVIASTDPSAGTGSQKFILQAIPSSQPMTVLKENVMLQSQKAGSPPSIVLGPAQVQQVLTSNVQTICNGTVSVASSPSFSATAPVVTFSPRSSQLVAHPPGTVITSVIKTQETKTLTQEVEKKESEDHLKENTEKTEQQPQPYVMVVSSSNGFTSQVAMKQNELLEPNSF
# Sequence of ETV1 (P50549 whole entry): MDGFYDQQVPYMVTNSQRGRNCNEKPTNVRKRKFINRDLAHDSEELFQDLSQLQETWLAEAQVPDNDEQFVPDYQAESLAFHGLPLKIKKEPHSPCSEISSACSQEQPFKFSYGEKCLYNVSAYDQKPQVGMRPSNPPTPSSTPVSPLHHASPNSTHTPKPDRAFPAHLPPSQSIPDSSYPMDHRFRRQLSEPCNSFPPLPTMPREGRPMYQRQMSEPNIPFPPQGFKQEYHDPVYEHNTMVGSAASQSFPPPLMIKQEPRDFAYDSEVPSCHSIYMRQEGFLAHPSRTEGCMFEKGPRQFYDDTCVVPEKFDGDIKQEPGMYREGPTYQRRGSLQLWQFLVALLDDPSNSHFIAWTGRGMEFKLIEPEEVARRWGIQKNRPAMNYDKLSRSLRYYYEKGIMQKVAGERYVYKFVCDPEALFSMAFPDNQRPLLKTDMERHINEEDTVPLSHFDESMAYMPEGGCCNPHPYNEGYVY
# Sequence of HSF1 (Q00613 whole entry): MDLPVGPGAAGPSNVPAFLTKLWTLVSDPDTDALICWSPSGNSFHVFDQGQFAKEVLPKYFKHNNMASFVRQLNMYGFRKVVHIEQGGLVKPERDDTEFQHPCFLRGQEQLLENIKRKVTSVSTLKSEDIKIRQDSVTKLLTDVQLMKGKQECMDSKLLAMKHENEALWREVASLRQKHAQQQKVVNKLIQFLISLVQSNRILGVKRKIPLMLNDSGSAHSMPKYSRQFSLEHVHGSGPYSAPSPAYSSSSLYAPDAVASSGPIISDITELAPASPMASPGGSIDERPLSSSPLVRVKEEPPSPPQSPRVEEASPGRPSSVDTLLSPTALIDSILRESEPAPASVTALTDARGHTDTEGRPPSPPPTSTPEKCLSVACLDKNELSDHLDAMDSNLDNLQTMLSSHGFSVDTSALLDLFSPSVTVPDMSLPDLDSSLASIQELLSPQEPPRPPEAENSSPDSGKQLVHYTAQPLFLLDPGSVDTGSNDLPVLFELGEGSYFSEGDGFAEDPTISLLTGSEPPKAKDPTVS
# Sequence of SPIB (Q01892 whole entry): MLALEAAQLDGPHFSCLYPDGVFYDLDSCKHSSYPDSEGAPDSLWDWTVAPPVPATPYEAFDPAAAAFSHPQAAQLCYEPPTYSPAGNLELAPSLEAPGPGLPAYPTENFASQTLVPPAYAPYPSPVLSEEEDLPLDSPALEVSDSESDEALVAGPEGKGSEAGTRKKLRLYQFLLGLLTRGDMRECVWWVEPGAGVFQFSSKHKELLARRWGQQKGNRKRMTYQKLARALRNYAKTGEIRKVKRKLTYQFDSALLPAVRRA
sequence,measurement,setting,value
ACTCTT,binding signal,FLI1,"1.17 fold enrichment (6-mer frequency, TF over GST control)"
same,binding signal,ELK1,"1.24 fold enrichment (6-mer frequency, TF over GST control)"
same,binding signal,GABPA,"1.22 fold enrichment (6-mer frequency, TF over GST control)"
same,binding signal,ERG,"1.24 fold enrichment (6-mer frequency, TF over GST control)"
same,binding signal,ELF1,"1.25 fold enrichment (6-mer frequency, TF over GST control)"
same,binding signal,EHF,"1.2 fold enrichment (6-mer frequency, TF over GST control)"
same,binding signal,SPI1,"1.19 fold enrichment (6-mer frequency, TF over GST control)"
same,binding signal,SPIB,"1.25 fold enrichment (6-mer frequency, TF over GST control)"
same,binding signal,ELK3,"1.47 fold enrichment (6-mer frequency, TF over GST control)"
same,binding signal,FEV,"1.18 fold enrichment (6-mer frequency, TF over GST control)"
same,binding signal,ETV5,"1.29 fold enrichment (6-mer frequency, TF over GST control)"
same,binding signal,HSF1,"1.12 fold enrichment (6-mer frequency, TF over GST control)"
same,binding signal,SPIC,"1.3 fold enrichment (6-mer frequency, TF over GST control)"
same,binding signal,ELF4,"1.26 fold enrichment (6-mer frequency, TF over GST control)"
same,binding signal,ELK4,"1.35 fold enrichment (6-mer frequency, TF over GST control)"
same,binding signal,ETV2,"1.31 fold enrichment (6-mer frequency, TF over GST control)"
same,binding signal,ELF3,"1.14 fold enrichment (6-mer frequency, TF over GST control)"
same,binding signal,CRX,"1.19 fold enrichment (6-mer frequency, TF over GST control)"
same,binding signal,ETV1,"1.33 fold enrichment (6-mer frequency, TF over GST control)"
